Laboratory results taken from PubChem BioAssay (EPA / NIEHS).
“And” between values parts separate entries of the source, which are not always exact repeats. Equal values may be shown once. Some compounds were tested as several samples or in several runs, with calls that do not always agree. The source made the active and inactive calls. How the source made its calls: active means hit-call score of the fitted dose curve at least 0.9, where 1 is the maximum; inactive means score below 0.9.

The compounds below were run on CD38, CD38 (gene 952) (assay: BSK_SAg_CD38: BioMAP Diversity Plus: SAg Assay for CD38 Biomarker Activity (AID 2283087)). Conditions: primary human HUVEC with PBMC; actives raise or lower the signal.
Procedure, shortened: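 Measures CD38 on a human endothelial/PBMC co-culture driven by SEB and TSST-1, 24 h after compound exposure, using ELISA with fluorescence detection; DMSO defines baseline for bidirectional curve fitting.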

outcome, inactive:
O=C(O)CCC(F)(F)C(F)(F)C(F)(F)C(F)(F)C(F)(F)F
COc1cccc(O)c1
Clc1ccc(Nc2nnc(Cc3ccncc3)c3ccccc23)cc1
CCCCCCCCCCCC
Cc1cccc2c1ccc1ccccc12
O=P(O)(O)CCC(F)(F)C(F)(F)C(F)(F)C(F)(F)C(F)(F)C(F)(F)F
O=C(NCc1ncc(C(F)(F)F)cc1Cl)c1c(Cl)cccc1Cl
CCCCCCCCCCCCOS(=O)(=O)O
O=C(CCCN1CCC(O)(c2ccc(Cl)cc2)CC1)c1ccc(F)cc1
CCCCCCCCCCCCCCC
O=S(=O)(O)C(F)(F)C(F)(F)C(F)(F)C(F)(F)C(F)(F)C(F)(F)C(F)(F)C(F)(F)C(F)(F)C(F)(F)F
OCC(F)(F)C(F)(F)C(F)(F)C(F)(F)C(F)(F)C(F)(F)C(F)(F)C(F)(F)C(F)(F)C(F)(F)C(F)(F)F
CN(Cc1cnc2nc(N)nc(N)c2n1)c1ccc(C(=O)N[C@@H](CCC(=O)O)C(=O)O)cc1
Cc1ccc(N=Nc2c(O)ccc3ccccc23)c(C)c1
CN(CCO)S(=O)(=O)C(F)(F)C(F)(F)C(F)(F)C(F)(F)C(F)(F)C(F)(F)C(F)(F)C(F)(F)F
O=P(O)(O)CCC(F)(F)C(F)(F)C(F)(F)C(F)(F)C(F)(F)C(F)(F)C(F)(F)C(F)(F)F
O=C(c1ccccc1)c1ccccc1
OCC(CO)(CBr)CBr
O=C1c2ccc(O)c(O)c2C(=O)c2c(O)ccc(O)c21
COC1=CC(=O)C[C@@H](C)[C@]12Oc1c(Cl)c(OC)cc(OC)c1C2=O
N=C(N)c1ccc(OCCCCCOc2ccc(C(=N)N)cc2)cc1

AC50, active:
NC(=NCCCCCCN=C(N)/N=C(\N)Nc1ccc(Cl)cc1)/N=C(\N)Nc1ccc(Cl)cc1 8.71 µM
O=C(CC(=O)C(F)(F)C(F)(F)C(F)(F)F)c1cccs1 23.1 µM and 28.6 µM
CCCCCCCCCCCCCCCCCC[N+](C)(C)Cc1ccccc1 2.73 µM
Oc1c(Cl)cc(Cl)cc1Sc1cc(Cl)cc(Cl)c1O 9.47 µM and 9.95 µM
O=C(O)C(F)(F)OC(F)(F)C(F)(F)OC(F)(F)C(F)(F)OC(F)(F)C(F)(F)C(F)(F)C(F)(F)F 45.5 µM and 47.5 µM
OCCN1CN(CCO)CN(CCO)C1 31.6 µM
OCC(F)(F)C(F)(F)C(F)(F)C(F)(F)C(F)(F)C(F)(F)C(F)(F)C(F)(F)C(F)(F)C(F)(F)C(F)(F)F 0.00623 µM
O=P(O)(O)CCC(F)(F)C(F)(F)C(F)(F)C(F)(F)C(F)(F)C(F)(F)C(F)(F)C(F)(F)F 30 µM
Cc1[nH]nc2c1N=C(c1ccccc1Cl)c1cc([N+](=O)[O-])ccc1N2 5.77 µM

These compounds were tested on CD40, CD40 (gene 958) (assay: BSK_SAg_CD40: BioMAP Diversity Plus: SAg Assay for CD40 Biomarker Activity (AID 2283088)). Conditions: primary human HUVEC with PBMC; actives raise or lower the signal.
Procedure, shortened: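 HUVEC/PBMC co-culture, 24 h post-dose; CD40 by ELISA, fluorescence intensity; bidirectional fit vs DMSO negative control.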

outcome, inactive:
O=C(O)CCC(F)(F)C(F)(F)C(F)(F)C(F)(F)C(F)(F)F
COc1cccc(O)c1
Clc1ccc(Nc2nnc(Cc3ccncc3)c3ccccc23)cc1
CCCCCCCCCCCC
Cc1cccc2c1ccc1ccccc12
O=P(O)(O)CCC(F)(F)C(F)(F)C(F)(F)C(F)(F)C(F)(F)C(F)(F)F
O=C(NCc1ncc(C(F)(F)F)cc1Cl)c1c(Cl)cccc1Cl
CCCCCCCCCCCCOS(=O)(=O)O
O=C(CCCN1CCC(O)(c2ccc(Cl)cc2)CC1)c1ccc(F)cc1
CCCCCCCCCCCCCCC
OCC(F)(F)C(F)(F)C(F)(F)C(F)(F)C(F)(F)C(F)(F)C(F)(F)C(F)(F)C(F)(F)C(F)(F)C(F)(F)F
CN(Cc1cnc2nc(N)nc(N)c2n1)c1ccc(C(=O)N[C@@H](CCC(=O)O)C(=O)O)cc1
Cc1ccc(N=Nc2c(O)ccc3ccccc23)c(C)c1
CN(CCO)S(=O)(=O)C(F)(F)C(F)(F)C(F)(F)C(F)(F)C(F)(F)C(F)(F)C(F)(F)C(F)(F)F
O=P(O)(O)CCC(F)(F)C(F)(F)C(F)(F)C(F)(F)C(F)(F)C(F)(F)C(F)(F)C(F)(F)F
O=C(c1ccccc1)c1ccccc1
OCC(CO)(CBr)CBr
O=C1c2ccc(O)c(O)c2C(=O)c2c(O)ccc(O)c21
COC1=CC(=O)C[C@@H](C)[C@]12Oc1c(Cl)c(OC)cc(OC)c1C2=O
N=C(N)c1ccc(OCCCCCOc2ccc(C(=N)N)cc2)cc1

AC50, active:
NC(=NCCCCCCN=C(N)/N=C(\N)Nc1ccc(Cl)cc1)/N=C(\N)Nc1ccc(Cl)cc1 5.1 µM
O=C(CC(=O)C(F)(F)C(F)(F)C(F)(F)F)c1cccs1 17 µM and 16.2 µM
CCCCCCCCCCCCCCCCCC[N+](C)(C)Cc1ccccc1 2.74 µM
Oc1c(Cl)cc(Cl)cc1Sc1cc(Cl)cc(Cl)c1O 13.8 µM and 9.99 µM
O=C(O)C(F)(F)OC(F)(F)C(F)(F)OC(F)(F)C(F)(F)OC(F)(F)C(F)(F)C(F)(F)C(F)(F)F 43.7 µM and 45.3 µM
OCCN1CN(CCO)CN(CCO)C1 31.1 µM
O=S(=O)(O)C(F)(F)C(F)(F)C(F)(F)C(F)(F)C(F)(F)C(F)(F)C(F)(F)C(F)(F)C(F)(F)C(F)(F)F 13.3 µM and 7.42 µM
O=P(O)(O)CCC(F)(F)C(F)(F)C(F)(F)C(F)(F)C(F)(F)C(F)(F)C(F)(F)C(F)(F)F 30 µM
Cc1[nH]nc2c1N=C(c1ccccc1Cl)c1cc([N+](=O)[O-])ccc1N2 4.7 µM
